7 compounds from PubChem BioAssay (NCI) can be followed below.

Molecules are shown by their SMILES. The panel holds about 83,000 compounds, 20% with a hit somewhere; the sample as a whole holds those more often.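 96-well plates, one dose, 48 hours. Percent growth reported; active if below 10.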 Unmarked numbers belong to inactive results. Active and inactive are the calls of the source.

In this test the test system is SNB-75 CNS. Description: NCI-60 one-dose screen, 48 h (100 = growth as untreated, 0 = no growth, -100 = all killed). The following applies: 10 µM unless noted.
Consider `COc1cnc2c(c1)C(=O)c1c-2n(CCCNC2=NCCS2)c(=O)c2cc(F)ccc12`, for which the growth is 33.1%.
For the compound `Cc1onc(-c2ccccc2Cl)c1C(=O)N[C@@H]1C(=O)N2[C@@H]1SC(C)(C)[C@@H]2C(=O)O`, the growth is 103%.
`C[C@H]1O[C@@H](O[C@H]2[C@@H](O)C[C@H](O[C@H]3[C@@H](O)C[C@H](O[C@H]4CC[C@]5(C)C6C[C@@H](O)[C@]7(C)[C@@H](C8=CC(=O)OC8)CC[C@]7(O)C6CC[C@@H]5C4)O[C@@H]3C)O[C@@H]2C)C[C@H](O)[C@@H]1O` (some centres not stated): the growth was -75.6% (active).
Consider `CC1CN(/N=C/c2ccc([N+](=O)[O-])o2)C(=N)O1` (configuration not stated), for which the growth was 105%.
For `O=C1NCCc2c1noc2-c1ccccc1`, the growth is 89.7%.
For the compound `CC(=O)c1ccccc1NC(=O)C(C)(c1ccccc1)c1ccccc1`, the growth was 81.1%.
As for `Cc1n(Cc2ccc3ccccc3c2)c2ccccc2[n+]1Cc1ccc2ccccc2c1`, the growth was -46.2% (active).
